The structures appear in SMILES notation. Active and inactive are the calls of the source. Unless noted, the rule behind the calls is not given here.

Test [1] concerns XIP peptide (Xip251-270) binding. The test is described as follows: small-molecule binders of XIP peptide, primary screen, biochemical, small-molecule microarray, fluorescence 635/667 nm, 0.1 µg/mL protein (AID 1182). As to conditions: fluorescent protein binding, 635 nm, higher = more signal, called active from +8 up or from −8 down.
Another test relates to XIP peptide (Xip251-270). Put plainly: small-molecule binders of XIP peptide, primary screen, biochemical, small-molecule microarray, fluorescence 635/667 nm, 0.5 µg/mL protein (AID 1183). As to conditions: small-molecule microarray binding, fluorescence 635 nm; higher = more signal.
A short description of test [2]: Plasmodium falciparum growth inhibition, primary screen, strain 3D7, DAPI fluorescence, 100 nL (AID 1184).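 Note: parasites grown inside human red blood cells in medium with human serum.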 Conditions: P. falciparum 3D7 growth, 3 d, higher = more signal.
Test [3] concerns the target Homeobox protein Hox-A13 (Mus musculus) (UniProt Q62424). Put plainly: inhibitors of HoxA13-DNA binding, primary screen, biochemical, fluorescence polarization, labeled oligonucleotide (AID 1185). Conditions: 15 min, higher = more signal, called active from +8 up or from −8 down.
Test [4] can be described thus: inhibitors of hydroxyurea-induced Chk1 phosphorylation, primary screen, imaging, HeLa, phospho-Chk1 antibody, percent positive cells (AID 1186). As to conditions: hydroxyurea-induced phospho-Chk1 immunofluorescence imaging, higher = more signal.
The nature of test [5]: inhibitors of hydroxyurea-induced Chk1 phosphorylation, primary screen, imaging, HeLa, phospho-Chk1 nuclear intensity (AID 1187). As to conditions: hydroxyurea-induced phospho-Chk1 immunofluorescence imaging, higher = more signal.

Homeobox protein Hox-A13 (Mus musculus), sequence (Q62424 whole entry, looked up): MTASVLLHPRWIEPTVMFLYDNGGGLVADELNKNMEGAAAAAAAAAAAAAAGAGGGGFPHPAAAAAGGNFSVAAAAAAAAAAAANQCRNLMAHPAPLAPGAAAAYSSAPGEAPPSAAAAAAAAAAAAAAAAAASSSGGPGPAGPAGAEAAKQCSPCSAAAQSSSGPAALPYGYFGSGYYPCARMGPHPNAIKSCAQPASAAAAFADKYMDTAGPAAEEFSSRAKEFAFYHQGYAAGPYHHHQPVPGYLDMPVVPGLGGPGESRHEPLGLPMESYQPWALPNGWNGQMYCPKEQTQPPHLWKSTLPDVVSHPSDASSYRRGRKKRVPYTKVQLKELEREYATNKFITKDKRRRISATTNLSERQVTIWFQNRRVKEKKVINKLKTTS

Take `COc1ccc([Si](C)(C)[C@@H]2[C@@H](CC(=O)N3Cc4ccccc4C[C@H]3CO)O[C@]3(C(=O)N(Cc4ccc(N5CCC5=O)cc4)c4ccccc43)[C@H]2C)cc1`: the composite z-score in test [1] was 1.08 (inactive); in the test on XIP peptide (Xip251-270), 0.682. Also, the z-score was -2.64 in test [2], -0.855 (inactive) in test [3], -0.169 (inactive) in test [4] and 0.14 (inactive) in test [5].

With `Cc1ccc(C(C)CC(O)C2C=CC3C(=O)N(c4ccccc4)C(=O)C3N2Nc2ccc(C#N)cc2)o1` (configuration not stated), the composite z-score in test [1] is 0.662 (inactive); with XIP peptide (Xip251-270) it was 0.322. In addition, the z-score in test [2] is 0.25; in test [3], -3.75 (inactive); in test [4] it was 0.124 (inactive); in test [5], 0.222 (inactive).

Regarding `CC(C)N1CC=CC23O[C@@H]4/C=C\CCCOC(=O)C4[C@H]2C(=O)N(CCCCCCO)[C@@H]3C1=O` (some centres not stated), the composite z-score in test [1] is 1.15 (inactive); with XIP peptide (Xip251-270) it was -0.853. Besides, the z-score is -0.064 in test [2], -5.14 (inactive) in test [3], -0.765 (inactive) in test [4] and -0.0806 (inactive) in test [5].

Take `CN1C=C(C(=O)OCCS(C)(=O)=O)C(C(=O)OCCS(C)(=O)=O)=CC(c2ccc(CO)cc2)=CC1c1cccs1` (configuration not stated): the results for the composite z-score (in test [1]; with XIP peptide (Xip251-270)) were 0.514 (inactive) and 0.496, respectively. In addition, the z-score was -2.58 in test [2], -5.46 (inactive) in test [3], -0.163 (inactive) in test [4] and -0.265 (inactive) in test [5].

Consider `[N-]=[N+]=Nc1ccccc1C[C@@]1(C(=O)O)N=C(c2ccc(OCCCO)cc2)O[C@@H]1c1ccccc1N=[N+]=[N-]`, for which the composite z-score in test [1] was 0.0588 (inactive); in the test with XIP peptide (Xip251-270) it was 0.736. For the same compound, the z-score in test [2] was -1.74; in test [3] it was -5.17 (inactive); in test [4] it was -0.267 (inactive); in test [5], -0.317 (inactive).

Consider `CC(C)C(=C=CC[C@H](O)c1cccc(OCCO)c1)CCO`, for which the composite z-score in test [1] is 0.675 (inactive); in the test with XIP peptide (Xip251-270), 0.0075. Besides, the z-score in test [2] was 0.585; in test [3], -1.92 (inactive); in test [4] it was 0.0348 (inactive); in test [5], 0.549 (inactive).

With `COCC1=C2[C@@H](CCc3ccccc3)OB(O)C[C@@H]2[C@@H]2C(=O)N(C)C(=O)[C@@H]2C1`, the figures for the composite z-score (in test [1]; in the test with XIP peptide (Xip251-270)) were 0.0872 (inactive) and 0.763, respectively. Further, the z-score in test [2] is 1.22; in test [3], -7.72 (inactive); in test [4], 0.684 (inactive); in test [5], 1.24 (inactive).

Regarding `COCCOC(=O)N1C(=O)[C@@]2(c3cc(C#Cc4ccc(OC)cc4)ccc31)[C@H](c1ccc(OCCO)cc1)N1[C@H](c3ccccc3)[C@H](c3ccccc3)OC(=O)[C@H]1[C@@H]2C(=O)Nc1nc2ccccc2s1`, the composite z-score in test [1] was 0.968 (inactive); in the test with XIP peptide (Xip251-270), 0.414. Further, the z-score in test [2] was -0.817; in test [3], 1.31 (inactive); in test [4], -0.007 (inactive); in test [5], 0.254 (inactive).

As for `COCCCNC(=O)[C@@]1(c2ccc([N+](=O)[O-])cc2)CC(=O)N(C(C)C)[C@@H]1c1ccc(CO)cc1`, the composite z-score is -1.3 (inactive) in test [1] and 0.64 in the test with XIP peptide (Xip251-270). In addition, the z-score is 0.382 in test [2], -0.803 (inactive) in test [3], 0.0991 (inactive) in test [4] and 0.621 (inactive) in test [5].

For `CN1C(=O)C2C=CC(C(O)c3cc(C(F)(F)F)cc(C(F)(F)F)c3)N(Nc3ccccc3)C2C1=O` (configuration not stated), the figures for the composite z-score (in test [1]; in the test with XIP peptide (Xip251-270)) were 1.9 (inactive) and 0.128, respectively. Also, the z-score was 1.08 in test [2], -3.84 (inactive) in test [3], -0.0145 (inactive) in test [4] and 0.0934 (inactive) in test [5].

`COCCCNC(=O)[C@@H]1c2ccccc2C(=O)N(C2Cc3ccccc3C2)[C@H]1c1ccc(CO)cc1`: the composite z-score is -0.295 (inactive) in test [1] and 0.583 in the test on XIP peptide (Xip251-270). Moreover, the z-score in test [2] is -0.804; in test [3], -2.44 (inactive); in test [4] it was -0.533 (inactive); in test [5] it was -0.726 (inactive).

For the compound `COCCOC(=O)N1C(=O)[C@@]2(c3cc(C#CC4(O)CCCCCC4)ccc31)[C@H](C(=O)N1CCN(c3ncccn3)CC1)[C@H]1C(=O)O[C@H](c3ccccc3)[C@H](c3ccccc3)N1[C@@H]2c1ccccc1OCCO`, the results for the composite z-score (in test [1]; in the test with XIP peptide (Xip251-270)) were 1.01 (inactive) and 0.61, respectively. The z-score in test [2] is -2.07; in test [3] it was -0.77 (inactive); in test [4], -0.0411 (inactive); in test [5] it was 0.0349 (inactive).

In the case of `CCCNC(=O)[C@@]1(Sc2ccc(C)cc2)CC(=O)N(C2CCCCC2)[C@@H]1c1ccc(CO)cc1I`, the values for the composite z-score (in test [1]; in the test on XIP peptide (Xip251-270)) were 0.398 (inactive) and 0.372, respectively. Also, the z-score in test [2] was -0.688; in test [3], -4.72 (inactive); in test [4] it was 0.493 (inactive); in test [5] it was 0.252 (inactive).

With `COc1cc2c(cc1OC)CN(C(=O)[C@@H]1[C@H]3C(=O)O[C@H](c4ccccc4)[C@H](c4ccccc4)N3[C@H](c3ccc(O)cc3)[C@@]13C(=O)Nc1ccc(C#CCCO)cc13)CC2`, the composite z-score in test [1] was 1.33 (inactive); with XIP peptide (Xip251-270) it was 0.723. Also, the z-score in test [2] was -1.16; in test [3], -2.6 (inactive); in test [4], 0.189 (inactive); in test [5], 0.28 (inactive).

Turning to `COc1cc2c(cc1O)C(c1cccs1)N(Cc1sc3ccccc3c1Cl)CC2` (configuration not stated), the composite z-score in test [1] was 0.791 (inactive); with XIP peptide (Xip251-270), 0.867. For the same compound, the z-score was -1.66 in test [2], -1.54 (inactive) in test [3], 0.326 (inactive) in test [4] and 0.638 (inactive) in test [5].

With `CCCCC=C[C@@H](NC(=O)c1ccccc1)c1ccccc1`, the composite z-score in test [1] is 0.558 (inactive); in the test on XIP peptide (Xip251-270) it was 0.496. For the same compound, the z-score in test [2] is -1.47; in test [3], 2.61 (inactive); in test [4], 0.855 (inactive); in test [5], 0.274 (inactive).

In the case of `CCCCC(=C=CC[C@H](O)c1ccc(OCCO)cc1)C[C@H](O)c1cc(Cl)cc(Cl)c1O`, the composite z-score in test [1] is -0.0399 (inactive); in the test on XIP peptide (Xip251-270), 0.416. Also, the z-score was -1.51 in test [2], -2.25 (inactive) in test [3], -0.0695 (inactive) in test [4] and -0.301 (inactive) in test [5].
